Each structure is given as a SMILES string. The panel holds about 83,000 compounds, 20% with a hit somewhere; the sample as a whole holds those more often.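 Each cell line was grown in a 96-well plate and treated with one concentration of compound for 48 hours. Values below 10 were considered active.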 Calls of active or inactive are those of the source.

For this test, the system named is HL-60(TB) leukemia. Description: NCI-60 one-dose screen, 48 h (100 = growth as untreated, 0 = no growth, -100 = all killed). As to conditions: 10 µM unless noted.
`O=C(c1ccccc1)C1(Br)CCCCC1`: the growth is 106% (inactive).

As to `O=C1Nc2cc(Cl)ccc2/C1=C\c1c(-c2ccc(F)cc2)nc2ccccn12`, the growth is -46% (active).

For `O=[N+]([O-])c1ccccc1C(O)Cc1ccc2ccccc2n1` (stereo not given), the growth is 107% (inactive).

`NC(=N\N=C/c1ccc(O)cc1)/C(N)=N\N=C/c1ccc(O)cc1`: the growth was 25.9% (inactive).

On to `COc1ccc2c(c1)C(C)Cc1c(ncnc1-n1cnc3cc(C)ccc31)N2C` (stereo not given), for which the growth is -25.8% (active).

`O=Cc1c(OCc2cnnn2CC(=O)Nc2ccc(Br)cc2)ccc2ccccc12`: the growth was 105% (inactive).

As for `COc1ccc(C2C=C(c3ccc(N)cc3)N=C3SC=CN32)cc1OC` (stereo not given), the growth was 105% (inactive).

Regarding `COc1ccc(-c2cnc(-c3ccncc3-c3cccc(OC)c3)o2)cc1`, the growth is 0.0287% (active).

`O=c1c(-c2ccc3c(c2)OCO3)coc2c(CO)c(O)ccc12`: the growth was -46.9% (active).

Consider `CCOC(=O)C1=CSC2=NC3=C(CCC/C3=C\c3cc(OC)c(OC)c(OC)c3)C(c3cc(OC)c(OC)c(OC)c3)N12` (stereo not given), for which the growth is 51.5% (inactive).

Take `O=c1[nH]cc(/C=N\Nc2ccccc2)c(=O)[nH]1`: the growth was 0.751% (active).

As for `O=c1c2cc(F)cc(Cl)c2sc2c(NCCCNCCO)nc3ccccc3c12`, the growth was 77.1% (inactive).

As for `O=C(Nc1ccc2ncnc(Nc3ccc(F)c(Cl)c3)c2c1)c1cccs1`, the growth was 89.7% (inactive).

Consider `CCc1nc(C(N)=O)c(Nc2ccc(N3CCC(N4CCN(C)CC4)CC3)c(OC)c2)nc1NC1CCOCC1`, for which the growth was 9.89% (active).

For `O=C(Nc1cccc(Cn2c(=O)[nH]c3ccc(Oc4ncccn4)cc3c2=O)c1)c1cccc(F)c1`, the growth is 89.9% (inactive).

As to `OCc1cc(CN2CCCCC2)c(O)c2ncccc12`, the growth was 33.2% (inactive).

As for `N=c1c2c(-c3ccccc3)c(-c3ccccc3)n(Cc3ccccc3)c2ncn1CCCO`, the growth is 39% (inactive).

Consider `COc1ccc(/C=N/NC(=O)c2ccc(-n3cc(-c4ccccc4)nn3)cc2)cc1OC`, for which the growth was 94.2% (inactive).

Take `C=C1C(=O)O[C@H]2[C@H]1CC/C(Cn1cc(CNC(=O)/C=C/c3c[nH]c4ccccc34)nn1)=C\CC[C@@]1(C)O[C@@H]21`: the growth is 29.9% (inactive).

`CC(=O)CC[C@H]1C(=O)N[C@@H](C(C)C)C(=O)N[C@@H](Cc2cc(O)cc(F)c2)C(=O)N2CCC[C@H](N2)C(=O)O[C@H](/C(C)=C/C=C/C(=O)OC(C)(C)C)C/C=C/C=C/[C@H](O)[C@H](C)[C@H]1O`: the growth is 56% (inactive).

For the molecule `CCc1nc2cc(F)c(/C=C/C(=O)NO)cc2c(=O)n1CCc1ccccc1`, the growth was 0.13% (active).

Take `NC(=NCCCOc1ccc(Cl)cc1)Nc1ccc(Cl)cc1`: the growth was 95.3% (inactive).

Consider `Oc1c(N=Nc2nn[nH]n2)ccc2ccccc12`, for which the growth is 98.2% (inactive).

Regarding `C=C[C@H]1CCC/C=C/[C@@H]2C[C@H](O)C[C@H]2[C@H](O)/C=C/C(=O)O1`, the growth was -0.65% (active).

`CC[C@]1(O)CC2CN(CCc3c([nH]c4ccccc34)[C@@](C(=O)OC)(c3cc4c(cc3OC)N(C=O)[C@H]3[C@@](O)(C(=O)OC)[C@H](OC(C)=O)[C@]5(CC)C=CCN6CC[C@]43[C@@H]65)C2)C1` (stereo not given in full): the growth was 7.11% (active).

Turning to `CCOC(=O)CC1CSC(N/N=C/c2ccc(O)cc2)=N1` (stereo not given), the growth was 97.6% (inactive).

`Cc1cc(N/N=C/c2nc(-c3ccc(Br)cc3)oc2C)c2cc(Cl)ccc2n1`: the growth is -0.0323% (active).

As to `CCc1ccc2nc(NC(=O)Cc3csc(NC(=O)c4ccco4)n3)sc2c1`, the growth was 74.2% (inactive).

`CCCCNc1cc(-c2cn[nH]c2-c2cc(C)cc(OC)c2)nc(-c2cccnc2)n1`: the growth was 105% (inactive).

Regarding `N#C/C(=C/c1ccc(O)c([N+](=O)[O-])c1)c1nc(-c2ccc([N+](=O)[O-])cc2)cs1`, the growth was 26.5% (inactive).

For the molecule `CC(=O)O[C@]1(C)C[C@H](O)[C@]2(O)C=CO[C@H](O[C@@H]3O[C@H](CO)[C@@H](O)[C@H](O)[C@H]3O)[C@@H]21`, the growth was 92.5% (inactive).

Consider `Cc1cc(NN=C(c2ccc(O)cc2)c2ccc(O)cc2)c([N+](=O)[O-])cc1[N+](=O)[O-]`, for which the growth was 66.9% (inactive).

In the case of `Cc1ccc(NC(=O)c2sc3nc(C)c(C(=O)c4ccccc4)cc3c2N)cc1`, the growth was 84.2% (inactive).

As to `COc1cc(/C=C/C(=O)CC(=O)/C=C/c2ccc(OC(=O)C3C4CC5CC(C4)CC3C5)c(OC)c2)ccc1OC(=O)C1C2CC3CC(C2)CC1C3` (stereo not given), the growth is 94% (inactive).

Turning to `O=c1c2cccc3c(Nc4ccccn4)ccc(c32)c2nc3ccccc3n12`, the growth is 62.3% (inactive).

(Values after PubChem BioAssay (NCI).)
